# Sfp PPTase inh = Sfp phosphopantetheinyl transferase inhibition; AID 1490; 310,000 compounds, 3.5% hits; Potency, µM, for inactives: largest response in the series, negative = inhibition, most hits filed as inhibitors; Q9F4F7; Biochemical Sfp PPTase activity, qHTS;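 further: the enzyme is Sfp with the accession as filed and its product quenches rhodamine fluorescence; 0% = enzyme reaction without inhibitor and -100% = no enzyme wells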
#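 Fluorescence-quenching assay: 15 nM Sfp-PPTase preincubated 15 min at room temperature with compound, then 5 uM rhodamine-CoA and 12.5 uM BHQ-2-labelled YbbR peptide added. Fluorescence (ex 525/em 598 nm) read at start and after 30 min; difference gives rate.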
# JMJD2A Tudor = blocks the human JMJD2A Tudor domain; O75164; AlphaScreen JMJD2A-Tudor / H3K4me3 peptide binding; Potency, µM (doses to about 114 µM), for inactives: top-dose activity change, negative = inhibition, hits mostly inhibitors; 390,000 compounds, 4.4% hits; AID 504339; further: on the % scale 0 is the no-effect control and ±100 the full control effect; nearly all actives have a fitted effect of over 50% in size
# BAZ2B block = blocks human BAZ2B | AlphaScreen BAZ2B-H3K14Ac peptide displacement | Q9UIF8 | Potency, µM (series often up to 114 µM), inactives show at the top dose activity change, negative = inhibition, hits mostly inhibitors | 360,000 compounds, 4.4% hits; further: on the % scale 0 is the no-effect control and ±100 the full control effect; nearly all actives have a fitted effect of over 60% in size
#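 Multi-concentration screen (max 110 uM) measuring displacement of acetylated histone H3 peptide from BAZ2B by AlphaScreen, using 50 nM protein, 50 nM peptide and 10 ug/mL streptavidin donor plus Ni-chelate acceptor beads.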
# HP1b binding inh = HP1-beta chromodomain-methylated histone interaction inhibition; AlphaScreen HP1-beta / biotin-H3K9me3 peptide binding; Potency, µM (highest dose often 114 µM), for the others: at the highest dose activity change, negative = inhibition, usual class: inhibitors; 390,000 compounds, 0.56% hits; AID 540317; further: nearly all actives have a fitted effect of over 70% in size
# Target sequence (P83916 whole entry, looked up): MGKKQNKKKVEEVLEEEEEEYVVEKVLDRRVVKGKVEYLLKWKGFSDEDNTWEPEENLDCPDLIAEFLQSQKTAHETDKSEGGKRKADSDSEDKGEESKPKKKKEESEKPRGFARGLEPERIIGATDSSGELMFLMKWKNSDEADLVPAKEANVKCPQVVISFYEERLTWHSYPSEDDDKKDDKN
#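 Compound inhibition of the preformed complex between 50 nM HP1-beta and 50 nM biotinylated H3K9me3 peptide was read by AlphaScreen. Buffer was PBS pH 7.4 with 0.01% Tween-20. Incubations ran 30 min at room temperature, with 10 ug/mL donor/acceptor beads.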
# G9a block = inhibitors of human histone lysine methyltransferase G9a. Q96KQ7. G9a H3K9 monomethylation, AlphaScreen, 2 h. Potency, µM (titrated, usually from 102 µM), for the others: at the highest dose activity, negative = inhibition, hits mostly inhibitors. 350,000 compounds, 8.8% hits; further: on the % scale 0 is the no-effect control and ±100 the full control effect; nearly all actives have a fitted effect of over 75% in size
# Target sequence (Q96KQ7 913-1193 limits assumed): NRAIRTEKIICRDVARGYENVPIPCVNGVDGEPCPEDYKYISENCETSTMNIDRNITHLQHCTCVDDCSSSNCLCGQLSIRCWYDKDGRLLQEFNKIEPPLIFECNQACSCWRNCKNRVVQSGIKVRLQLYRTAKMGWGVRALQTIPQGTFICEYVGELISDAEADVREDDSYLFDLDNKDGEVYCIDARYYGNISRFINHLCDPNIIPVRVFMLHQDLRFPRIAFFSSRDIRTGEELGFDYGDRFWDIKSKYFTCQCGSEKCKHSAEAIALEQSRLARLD
#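 Signal arises when biotinylated H3K9 peptide, once monomethylated, bridges streptavidin donor and antibody-captured acceptor beads. Enzyme at 20 nM was preincubated 15 min with test compounds; peptide 500 nM and SAM 20 uM then reacted for 2 h.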
# L3MBTL1 block = L3MBTL1 (human) inhibition; AlphaScreen L3MBTL1–H3K9me1 peptide binding; Potency, µM (doses to about 57.1 µM), for the others: at the highest dose activity, negative = inhibition, most hits filed as inhibitors; Q9Y468; AID 485360; 230,000 compounds, 0.66% hits; further: on the % scale 0 is the no-effect control and ±100 the full control effect; nearly all actives have a fitted effect of over 60% in size
#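 Displacement of a biotinylated histone H3(1-15) peptide monomethylated at Lys9 (75 nM) from L3MBTL1 (50 nM) was measured by AlphaScreen after a 30 min room-temperature compound incubation; cefsulodin titration served as intraplate control.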
# * hit, by the source's call; ? = inconclusive; · = no result given; [ ] = another dose, or the depositor's remark. An excerpt weighted towards active compounds, which were near 12% of everything screened. The call rests on the fitted dose curve; in most records, active means well fitted curve in the direction sought with a large enough effect; inconclusive means small, poorly fitted or top-dose-only effect, or another doubt; inactive means no such curve, though single readings can be large; an effect the other way counts as inactive or inconclusive. Potency means the concentration at half of the fitted maximal effect.
SMILES,Sfp PPTase inh,JMJD2A Tudor,BAZ2B block,HP1b binding inh,G9a block,L3MBTL1 block
O=C(CCc1ccccc1)Nc1ccc(N2CCCCC2)cc1,13%,-15%[57.1 µM],-22%,30%,8.9µM*,-10%
CC(C)(C)OC(=O)CNC(=O)c1nc[nH]c1C(=O)NCC(=O)OC(C)(C)C,-1%,?,?,30%,?,·
Cc1c(NC(=S)N/N=C\c2ccccc2O)c(=O)n(-c2ccccc2)n1C,13%,40µM*,3.2µM*,38%,10%[59 µM],?
c1ccc(Cc2nnc3sc(-c4ccncc4)nn23)cc1,-67%,-12%,-3%,-26%,3.5µM*,-5%
Cc1cc(=O)[nH]c(N/N=C/c2sccc2C)n1,13µM*,-15%[57.1 µM],1%,32%,?,-7%
COc1ccc(OC)c([N+](=O)[O-])c1C(N)=O,-5%,50µM*,50µM*,?,32µM*,?
CCSc1nnc(Nc2ccccc2)s1,-3%,13%,11%,20%,12%,-6%
CN(C)CCN(Cc1ccccc1)S(=O)(=O)c1ccc(-c2cc(C(F)(F)F)on2)s1,·,?,-34%,17%,-5%[59 µM],·
OCC[C@@H]1C[C@@H](O)[C@H](O)[C@@]2(CCc3ccccc3O2)O1,8%,-11%,-6%,36%,22%,-1%
COc1ccc(N2CCN(CC(O)COc3ccc(C(C)C)c(C)c3)CC2)cc1 (stereo not given),·,?,-38%,5%,6.3µM*,·
Fc1ccc(OCCCCCN2CCCC2)cc1,6%,-12%,2%,24%,3%[59 µM],-10%
O=C(NNC(=O)c1ccc2ccccc2c1)c1cccc(Cl)c1,·,-6%,·,31%[57 µM],·,·
COc1cccc(CNC(=O)CSc2n[nH]c(-c3ccccc3Cl)n2)c1,·,-9%,2%,24%[57 µM],-15%[59 µM],·
CCCN1C(=O)CC(c2ccco2)Sc2ccccc21 (stereo not given),35µM*,?,-13%,-3%,?,-6%
COc1cccc(CN2CCNC(=O)C2CC(=O)N2CCCCO2)c1OC (stereo not given),-24%,1%,0%,52%,71µM*,-26%
COc1ccccc1C(=O)NC(C)c1ccc(-n2ccnc2)cc1 (stereo not given),12%,-18%,-23%,24%,24%,·
Cc1ccc(CSc2nnc(SCC(=O)N/N=C/c3c[nH]c4ccccc34)s2)cc1,?,?,20µM*,-2%,?,·
O=C(O)c1ccccc1Nc1ccc([N+](=O)[O-])c2nonc12,-9%,-31%,40µM*,?,45µM*,·
O=C(Nc1ncc(S(=O)(=O)c2ccc([N+](=O)[O-])cc2)s1)c1cccnc1,5%,-23%,-29%,0%,50µM*,·
Cc1c(Cl)c(C(=O)NNC(=S)Nc2ccccc2)nn1C,5%,-12%,8%,29%,3.5µM*,·
C[C@@H]1O[C@@H](O[C@@H]2[C@@H](O)[C@H](OCCc3ccc(O)c(O)c3)O[C@H](CO)[C@H]2OC(=O)/C=C/c2ccc(O)c(O)c2)[C@H](O)[C@H](O)[C@H]1O,·,18µM*,·,?,·,?
O=C(Cc1ccccc1)N(Cc1cccnc1)c1nc2c(Cl)cccc2s1,·,-19%,?,16%,9%[59 µM],·
CCOc1ccc(C(=S)NC2CCCCC2)cc1OCC,14µM*,79µM*,?,?,7.9µM*,·
CCOCCCNC(=O)c1ccc(Cn2c(=O)c3cccn3c3cccnc32)cc1,·,3%,0%,25%,5%[59 µM],·
O=c1oc(-c2ccc([N+](=O)[O-])cc2)nc2ccc(O)cc12,-4%,?,?,-11%,40µM*,-12%
SMILES,Sfp PPTase inh,JMJD2A Tudor,BAZ2B block,HP1b binding inh,G9a block,L3MBTL1 block
O=C(c1csnn1)N1CCC[C@@]2(CCN(Cc3ccccc3)C2)C1,4%,·,·,·,-4%[12.7 µM],·
COc1cc(/C=N/NC(=O)C(Cc2c[nH]c3ccccc23)NC(=O)OCC(C)C)cc([N+](=O)[O-])c1O (stereo not given),2%,?,50µM*,-30%,?,-20%
Cc1cccc(NC(=O)C2CCCC2)c1,21%,-4%,13%,19%,25%[59 µM],-2%
COc1cc2[nH]c3c(N4CCN(c5ccc(Cl)cc5)CC4)ncnc3c2cc1OC,?,-11%,?,28%,-2%,-10%
COCCn1c(=O)sc2ccccc2c1=O,7%,14µM*,0%,3%,2%,-18%
Cc1ccccc1OCc1nnc(SCc2cc(=O)[nH]c3ccccc23)n1-c1ccccc1,56µM*,-31%,-8%,7%,4%,-4%
COc1ccc(/C=C(/C#N)C(=O)Nc2cccc([N+](=O)[O-])c2)cc1C(=O)O,14%,-25%,?,-18%,45µM*,-13%
Cn1cccc1C(=O)C(=O)Nc1cc(Cl)cc(Cl)c1,3%,16µM*,4%,-3%,15%,-8%
COc1cccc(CN2CCCN(CC(=O)Nc3ccc4c(c3)OCCO4)S2(=O)=O)c1,·,-5%,-24%,17%,-1%[12.7 µM],·
CCc1ccc2occ(CC(=O)Nc3c(C(=O)c4ccc(F)cc4)oc4ccccc34)c2c1,·,-2%,-2%,37%,?,·
CCCCNC(=O)c1sc(=S)n(-c2ccccc2OC)c1N,45µM*,-30%,-34%,?,16µM*,-15%
Cc1cccc(Cn2cccc2CNS(=O)(=O)c2ccc(C)c(C)c2)c1,·,-5%,0%,28%,-26%[59 µM],·
CC1Nc2ccc(C(=O)NC3CCCCC3)cc2NC1=O (stereo not given),-9%,0%,-17%,42%,35µM*,·
COc1ccc(N)c2c1C(=O)c1ccccc1C2=O,-6%,45µM*,32µM*,45µM*,25µM*,-26%
C=CC[n+]1c(-c2ccc(Cl)cc2Cl)csc1Nc1ccc(NC(C)=O)cc1,-3%,28µM*,28µM*,?,40µM*,-19%
COCCC(=O)Nc1c(-c2ccccc2)c2cc(Br)ccc2[nH]c1=O,11%,-6%,0%,22%,-4%[0.501 µM],6%[2.29 µM]
C#CCOCCOCCOCCNc1nc(N2CCOCC2)nc(N2CCN(C(=O)[C@H](CC(N)=O)n3cc(C(N)[C@@H](C)CC)nn3)CC2)n1 (stereo not given in full),·,-31%,·,25%,·,5%
Cc1cccc(N2CCN(C(=O)CSc3nnnn3C3CC3)CC2)c1C,·,-15%,-12%,20%,?,-2%
CCCc1cc(=O)[nH]c(SCC(=O)Nc2ccc(Cl)c(S(=O)(=O)N3CCOCC3)c2)n1,·,-8%,12%,41%,-19%[59 µM],-1%
COc1ccc(N=Cc2ccc(N(CCC#N)CCC#N)cc2)cc1,·,-35%,·,19%,·,·

# From PubChem
